Data from ChEMBL document CHEMBL2218924, “A broad activity screen in support of a chemogenomic map for kinase signalling research and drug discovery” (Biochem J, 2013).

Assays:
[1] = target: T1, Ephrin type-A receptor 3 (Homo sapiens) (UniProt P29320); details: at 10 µM
T1 sequence (whole entry): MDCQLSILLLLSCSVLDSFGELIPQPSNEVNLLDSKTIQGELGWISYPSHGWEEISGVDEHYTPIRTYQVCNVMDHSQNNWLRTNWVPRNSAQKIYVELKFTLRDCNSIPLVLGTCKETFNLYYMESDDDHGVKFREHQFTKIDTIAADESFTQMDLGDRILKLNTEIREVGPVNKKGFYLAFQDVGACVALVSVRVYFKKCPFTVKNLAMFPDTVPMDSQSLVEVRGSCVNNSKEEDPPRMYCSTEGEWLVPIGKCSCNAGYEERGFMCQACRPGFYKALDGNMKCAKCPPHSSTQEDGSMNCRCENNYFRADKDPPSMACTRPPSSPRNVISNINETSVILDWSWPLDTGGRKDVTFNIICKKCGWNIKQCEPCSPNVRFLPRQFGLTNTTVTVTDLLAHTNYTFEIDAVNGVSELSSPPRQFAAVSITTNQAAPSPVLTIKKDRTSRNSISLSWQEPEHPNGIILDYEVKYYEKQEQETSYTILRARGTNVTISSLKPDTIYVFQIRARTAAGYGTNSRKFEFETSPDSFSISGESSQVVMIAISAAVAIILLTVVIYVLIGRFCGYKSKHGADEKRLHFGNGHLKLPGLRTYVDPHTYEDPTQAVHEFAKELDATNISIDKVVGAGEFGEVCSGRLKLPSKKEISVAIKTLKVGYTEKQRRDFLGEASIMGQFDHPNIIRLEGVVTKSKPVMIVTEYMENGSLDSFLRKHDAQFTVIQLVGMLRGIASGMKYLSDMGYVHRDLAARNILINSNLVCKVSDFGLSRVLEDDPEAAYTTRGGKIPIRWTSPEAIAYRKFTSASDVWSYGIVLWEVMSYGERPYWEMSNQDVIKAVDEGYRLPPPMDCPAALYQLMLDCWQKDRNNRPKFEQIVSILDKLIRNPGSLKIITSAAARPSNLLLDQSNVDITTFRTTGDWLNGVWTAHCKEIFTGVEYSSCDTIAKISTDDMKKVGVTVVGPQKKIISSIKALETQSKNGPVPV

[2] = target: Ephrin type-A receptor 4 (Homo sapiens) (UniProt P54764); details: at 1 µM
[3] = target: Ephrin type-A receptor 4 (Homo sapiens) (UniProt P54764); details: at 10 µM
[4] = target: Ephrin type-A receptor 5 (Homo sapiens) (UniProt P54756); details: at 10 µM
[5] = target: Ephrin type-A receptor 7 (Homo sapiens) (UniProt Q15375); details: at 10 µM
[6] = target: T2, Ephrin type-B receptor 3 (Homo sapiens) (UniProt P54753); details: at 10 µM
T2 sequence (whole entry): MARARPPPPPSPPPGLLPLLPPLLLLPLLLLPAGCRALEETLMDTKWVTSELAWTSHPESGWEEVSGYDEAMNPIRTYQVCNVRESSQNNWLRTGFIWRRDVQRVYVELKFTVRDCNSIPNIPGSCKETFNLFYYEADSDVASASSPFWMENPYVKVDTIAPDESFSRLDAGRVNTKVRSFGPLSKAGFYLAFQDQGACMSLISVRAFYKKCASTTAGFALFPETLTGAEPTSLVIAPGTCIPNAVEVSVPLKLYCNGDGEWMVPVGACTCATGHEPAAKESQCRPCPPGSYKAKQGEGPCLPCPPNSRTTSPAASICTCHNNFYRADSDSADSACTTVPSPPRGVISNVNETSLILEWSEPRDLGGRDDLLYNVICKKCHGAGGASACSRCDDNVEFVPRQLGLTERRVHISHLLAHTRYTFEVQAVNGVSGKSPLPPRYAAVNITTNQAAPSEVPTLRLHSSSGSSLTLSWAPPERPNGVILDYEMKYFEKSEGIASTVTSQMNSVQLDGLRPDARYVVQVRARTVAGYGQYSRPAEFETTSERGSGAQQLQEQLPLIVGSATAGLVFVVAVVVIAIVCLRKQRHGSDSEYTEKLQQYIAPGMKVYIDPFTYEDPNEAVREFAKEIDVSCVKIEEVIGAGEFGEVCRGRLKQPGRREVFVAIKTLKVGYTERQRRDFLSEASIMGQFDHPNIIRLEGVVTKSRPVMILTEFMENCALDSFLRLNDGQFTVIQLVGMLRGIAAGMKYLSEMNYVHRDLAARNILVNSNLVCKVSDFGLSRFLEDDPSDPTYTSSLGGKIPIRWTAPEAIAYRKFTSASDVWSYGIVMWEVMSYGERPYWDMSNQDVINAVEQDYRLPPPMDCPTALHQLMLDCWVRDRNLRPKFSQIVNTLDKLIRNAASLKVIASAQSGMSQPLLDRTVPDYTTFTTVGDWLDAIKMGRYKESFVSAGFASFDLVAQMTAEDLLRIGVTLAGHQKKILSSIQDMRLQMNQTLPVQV

[7] = target: T3, Ephrin type-B receptor 4 (Homo sapiens) (UniProt P54760); details: at 1 µM
T3 sequence (whole entry): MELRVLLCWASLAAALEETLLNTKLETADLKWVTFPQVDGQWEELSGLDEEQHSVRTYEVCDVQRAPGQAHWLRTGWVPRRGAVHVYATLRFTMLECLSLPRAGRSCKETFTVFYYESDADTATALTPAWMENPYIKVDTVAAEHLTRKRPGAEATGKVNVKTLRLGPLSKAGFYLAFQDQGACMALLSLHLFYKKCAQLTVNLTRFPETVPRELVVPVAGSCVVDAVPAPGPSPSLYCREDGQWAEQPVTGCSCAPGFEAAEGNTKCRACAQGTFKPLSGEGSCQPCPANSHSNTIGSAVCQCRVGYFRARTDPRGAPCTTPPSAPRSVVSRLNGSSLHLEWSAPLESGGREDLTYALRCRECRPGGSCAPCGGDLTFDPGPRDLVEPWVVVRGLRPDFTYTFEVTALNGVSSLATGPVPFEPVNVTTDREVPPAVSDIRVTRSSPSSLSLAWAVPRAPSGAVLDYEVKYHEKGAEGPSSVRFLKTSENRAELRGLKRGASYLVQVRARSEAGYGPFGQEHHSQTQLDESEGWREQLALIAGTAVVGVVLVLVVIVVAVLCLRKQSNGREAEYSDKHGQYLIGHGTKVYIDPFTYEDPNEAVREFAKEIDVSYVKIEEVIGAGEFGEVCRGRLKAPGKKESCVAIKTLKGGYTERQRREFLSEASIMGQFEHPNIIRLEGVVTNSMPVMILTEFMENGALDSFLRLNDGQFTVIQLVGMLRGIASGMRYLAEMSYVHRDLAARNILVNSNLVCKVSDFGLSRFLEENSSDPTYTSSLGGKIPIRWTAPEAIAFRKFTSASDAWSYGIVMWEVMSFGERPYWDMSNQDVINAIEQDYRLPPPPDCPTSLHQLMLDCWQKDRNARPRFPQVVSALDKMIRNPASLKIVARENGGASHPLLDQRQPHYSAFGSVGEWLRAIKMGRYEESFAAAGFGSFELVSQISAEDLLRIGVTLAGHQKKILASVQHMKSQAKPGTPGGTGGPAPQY

[8] = target: T3, Ephrin type-B receptor 4 (Homo sapiens); details: at 10 µM
[9] = target: Receptor tyrosine-protein kinase erbB-4 (Homo sapiens) (UniProt Q15303); details: at 10 µM
Chain of Receptor tyrosine-protein kinase erbB-4 (Homo sapiens) (Q15303 whole entry): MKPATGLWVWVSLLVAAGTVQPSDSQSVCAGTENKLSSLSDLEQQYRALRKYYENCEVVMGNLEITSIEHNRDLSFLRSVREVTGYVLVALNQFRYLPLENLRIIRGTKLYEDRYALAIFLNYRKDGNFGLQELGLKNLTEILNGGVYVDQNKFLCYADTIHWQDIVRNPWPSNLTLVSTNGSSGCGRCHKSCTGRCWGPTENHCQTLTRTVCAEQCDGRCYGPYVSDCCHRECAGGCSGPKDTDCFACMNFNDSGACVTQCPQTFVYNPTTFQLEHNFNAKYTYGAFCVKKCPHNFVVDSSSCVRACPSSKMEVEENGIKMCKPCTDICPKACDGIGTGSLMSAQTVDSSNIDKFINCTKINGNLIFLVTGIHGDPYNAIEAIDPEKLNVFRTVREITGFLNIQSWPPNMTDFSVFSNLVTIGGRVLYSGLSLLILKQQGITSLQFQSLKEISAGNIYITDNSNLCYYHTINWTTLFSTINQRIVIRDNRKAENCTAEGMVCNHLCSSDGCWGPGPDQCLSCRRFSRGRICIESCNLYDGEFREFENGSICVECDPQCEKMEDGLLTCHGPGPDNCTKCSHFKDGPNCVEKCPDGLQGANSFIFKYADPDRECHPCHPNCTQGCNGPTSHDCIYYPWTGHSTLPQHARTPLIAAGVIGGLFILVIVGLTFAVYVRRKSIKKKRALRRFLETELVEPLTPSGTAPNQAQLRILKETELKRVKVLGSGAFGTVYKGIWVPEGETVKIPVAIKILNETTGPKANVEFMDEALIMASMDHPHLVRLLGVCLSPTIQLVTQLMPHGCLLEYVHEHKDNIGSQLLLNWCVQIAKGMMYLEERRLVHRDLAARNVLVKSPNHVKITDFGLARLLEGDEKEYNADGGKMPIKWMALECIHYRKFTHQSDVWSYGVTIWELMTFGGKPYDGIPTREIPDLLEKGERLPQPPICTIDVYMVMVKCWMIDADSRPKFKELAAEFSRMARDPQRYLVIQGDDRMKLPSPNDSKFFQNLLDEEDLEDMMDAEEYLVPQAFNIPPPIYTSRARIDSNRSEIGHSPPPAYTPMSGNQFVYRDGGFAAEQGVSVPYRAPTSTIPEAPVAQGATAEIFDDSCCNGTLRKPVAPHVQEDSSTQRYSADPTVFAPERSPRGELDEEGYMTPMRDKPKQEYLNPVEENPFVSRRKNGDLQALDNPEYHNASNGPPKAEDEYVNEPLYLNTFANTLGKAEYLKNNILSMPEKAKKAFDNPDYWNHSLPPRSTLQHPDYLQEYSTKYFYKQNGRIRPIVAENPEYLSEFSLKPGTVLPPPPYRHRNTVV

Chain of Ephrin type-A receptor 4 (Homo sapiens) (P54764 whole entry): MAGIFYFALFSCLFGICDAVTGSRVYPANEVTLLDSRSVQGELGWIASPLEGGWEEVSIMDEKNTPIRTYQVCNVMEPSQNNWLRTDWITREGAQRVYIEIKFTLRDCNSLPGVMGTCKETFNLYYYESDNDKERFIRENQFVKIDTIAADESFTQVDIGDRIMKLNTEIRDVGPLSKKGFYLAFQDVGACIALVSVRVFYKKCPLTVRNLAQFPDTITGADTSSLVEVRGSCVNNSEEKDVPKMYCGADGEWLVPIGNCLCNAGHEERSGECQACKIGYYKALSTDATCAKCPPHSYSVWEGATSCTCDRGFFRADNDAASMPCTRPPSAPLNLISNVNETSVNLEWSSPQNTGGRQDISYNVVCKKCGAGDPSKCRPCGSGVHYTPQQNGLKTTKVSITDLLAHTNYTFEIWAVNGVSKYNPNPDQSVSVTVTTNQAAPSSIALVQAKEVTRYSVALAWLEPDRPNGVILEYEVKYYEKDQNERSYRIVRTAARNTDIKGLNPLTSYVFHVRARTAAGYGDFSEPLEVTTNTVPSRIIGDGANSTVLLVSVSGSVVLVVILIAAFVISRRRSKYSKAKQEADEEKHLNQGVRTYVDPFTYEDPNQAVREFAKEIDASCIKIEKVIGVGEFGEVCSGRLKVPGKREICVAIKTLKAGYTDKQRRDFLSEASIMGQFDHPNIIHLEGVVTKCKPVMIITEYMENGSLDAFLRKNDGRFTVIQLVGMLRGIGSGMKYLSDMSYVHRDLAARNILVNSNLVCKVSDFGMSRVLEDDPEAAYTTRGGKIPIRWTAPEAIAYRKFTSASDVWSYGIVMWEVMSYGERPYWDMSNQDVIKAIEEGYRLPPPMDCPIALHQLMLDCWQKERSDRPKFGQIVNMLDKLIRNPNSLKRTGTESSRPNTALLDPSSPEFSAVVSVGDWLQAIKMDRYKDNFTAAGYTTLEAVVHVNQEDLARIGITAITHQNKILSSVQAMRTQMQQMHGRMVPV
Chain of Ephrin type-A receptor 5 (Homo sapiens) (P54756 whole entry): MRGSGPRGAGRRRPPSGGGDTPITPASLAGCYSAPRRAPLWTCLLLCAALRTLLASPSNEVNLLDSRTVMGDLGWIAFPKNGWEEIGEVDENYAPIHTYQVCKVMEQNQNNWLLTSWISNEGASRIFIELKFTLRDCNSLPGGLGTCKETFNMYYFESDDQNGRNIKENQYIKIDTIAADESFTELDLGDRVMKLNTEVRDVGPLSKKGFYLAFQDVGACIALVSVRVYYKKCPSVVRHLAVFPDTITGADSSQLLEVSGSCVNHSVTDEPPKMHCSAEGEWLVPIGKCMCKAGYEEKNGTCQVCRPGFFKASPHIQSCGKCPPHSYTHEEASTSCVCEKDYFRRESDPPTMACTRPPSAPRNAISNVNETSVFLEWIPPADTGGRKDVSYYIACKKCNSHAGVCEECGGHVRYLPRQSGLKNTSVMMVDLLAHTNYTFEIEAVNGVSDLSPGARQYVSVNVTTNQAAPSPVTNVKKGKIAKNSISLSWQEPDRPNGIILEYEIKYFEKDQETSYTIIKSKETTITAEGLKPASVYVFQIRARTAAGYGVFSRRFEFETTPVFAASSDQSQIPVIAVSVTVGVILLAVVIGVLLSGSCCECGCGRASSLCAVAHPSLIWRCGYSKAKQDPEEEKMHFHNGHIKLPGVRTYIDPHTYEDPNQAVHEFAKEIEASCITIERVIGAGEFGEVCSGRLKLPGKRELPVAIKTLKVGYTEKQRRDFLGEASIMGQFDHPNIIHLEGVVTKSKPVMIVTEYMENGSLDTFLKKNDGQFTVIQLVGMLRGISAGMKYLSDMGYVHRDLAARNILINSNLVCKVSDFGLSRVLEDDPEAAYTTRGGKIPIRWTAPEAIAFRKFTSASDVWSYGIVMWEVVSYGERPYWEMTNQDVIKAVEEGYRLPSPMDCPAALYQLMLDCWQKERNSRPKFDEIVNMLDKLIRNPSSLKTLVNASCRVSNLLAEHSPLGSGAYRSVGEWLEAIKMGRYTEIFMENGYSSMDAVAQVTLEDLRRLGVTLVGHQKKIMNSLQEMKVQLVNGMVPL
Chain of Ephrin type-A receptor 7 (Homo sapiens) (Q15375 28-998 limits assumed): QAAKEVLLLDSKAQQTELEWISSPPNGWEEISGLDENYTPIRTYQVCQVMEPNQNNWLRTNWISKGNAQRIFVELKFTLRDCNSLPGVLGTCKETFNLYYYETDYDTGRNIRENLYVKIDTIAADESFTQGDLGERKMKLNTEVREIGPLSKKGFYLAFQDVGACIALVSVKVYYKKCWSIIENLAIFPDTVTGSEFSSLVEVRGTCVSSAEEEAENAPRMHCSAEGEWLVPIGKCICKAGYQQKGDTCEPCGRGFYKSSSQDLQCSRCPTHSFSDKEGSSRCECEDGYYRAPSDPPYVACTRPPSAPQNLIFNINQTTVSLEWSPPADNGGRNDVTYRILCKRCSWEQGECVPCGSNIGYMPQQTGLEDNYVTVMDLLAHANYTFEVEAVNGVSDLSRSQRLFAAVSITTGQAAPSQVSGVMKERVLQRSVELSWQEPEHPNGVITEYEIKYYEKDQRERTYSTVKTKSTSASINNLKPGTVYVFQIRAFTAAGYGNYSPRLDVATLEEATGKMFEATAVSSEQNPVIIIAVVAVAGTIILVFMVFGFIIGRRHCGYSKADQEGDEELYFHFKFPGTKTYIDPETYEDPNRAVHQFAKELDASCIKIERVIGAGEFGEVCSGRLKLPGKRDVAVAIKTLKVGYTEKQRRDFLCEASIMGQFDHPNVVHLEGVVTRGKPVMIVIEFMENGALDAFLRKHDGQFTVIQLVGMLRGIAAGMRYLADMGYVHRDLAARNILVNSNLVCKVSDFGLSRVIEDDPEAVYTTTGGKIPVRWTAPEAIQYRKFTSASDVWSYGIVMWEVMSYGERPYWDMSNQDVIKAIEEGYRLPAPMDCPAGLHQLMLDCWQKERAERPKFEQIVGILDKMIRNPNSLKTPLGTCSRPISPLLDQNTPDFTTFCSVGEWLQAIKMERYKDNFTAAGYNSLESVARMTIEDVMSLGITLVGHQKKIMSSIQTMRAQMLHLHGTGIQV

SMILES: CSc1nc(-c2ccc(F)cc2)c(-c2ccnc(NC(C)c3ccccc3)c2)[nH]1 (centres undefined)
- residual activity [1]: 97%
- residual activity [2]: 102%
- residual activity [3]: 91%
- residual activity [4]: 97%
- residual activity [5]: 95%
- residual activity [6]: 80%
- residual activity [7]: 99%
- residual activity [8]: 88%
- residual activity [9]: 85%
